In PubChem BioAssay (NCI):
About 83,000 compounds went through this panel and 20% of them were active in at least one assay; those are over-represented in the sample as a whole.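 Single-dose data. Exposure time 48 hours. Values below 10 considered active.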 Active and inactive are the calls of the source.

How the values were obtained:
Test in all cases: NCI-60 one-dose screen, 48 h (100 = growth as untreated, 0 = no growth, -100 = all killed)
Conditions in all cases: 10 µM unless noted
HCT-15 colon = system: HCT-15 colon
HT29 colon = system: HT29 colon
SNB-75 CNS = system: SNB-75 CNS
SNB-19 CNS = system: SNB-19 CNS
U251 CNS = system: U251 CNS
PC-3 prostate = system: PC-3 prostate
SK-MEL-5 melanoma = system: SK-MEL-5 melanoma
UACC-62 melanoma = system: UACC-62 melanoma
LOX IMVI melanoma = system: LOX IMVI melanoma
SK-MEL-28 melanoma = system: SK-MEL-28 melanoma
SK-MEL-2 melanoma = system: SK-MEL-2 melanoma
EKVX NSCLC = system: EKVX NSCLC
SN12C renal = system: SN12C renal
UO-31 renal = system: UO-31 renal
TK-10 renal = system: TK-10 renal
ACHN renal = system: ACHN renal
CAKI-1 renal = system: CAKI-1 renal
A498 renal = system: A498 renal
CCRF-CEM leukemia = system: CCRF-CEM leukemia
MOLT-4 leukemia = system: MOLT-4 leukemia

Measured: growth

Cc1cnc(NC(=O)C(Cc2ccccc2)NC(=O)c2ccccc2)s1 (stereo not given)
inactive: HCT-15 colon 79.9% | HT29 colon 55% | SNB-75 CNS 83.6% | SNB-19 CNS 93.3% | U251 CNS 92.2% | PC-3 prostate 70.7% | SK-MEL-5 melanoma 25.5% | UACC-62 melanoma 62.2% | LOX IMVI melanoma 55.9% | SK-MEL-28 melanoma 88.9% | SK-MEL-2 melanoma 43.2% | EKVX NSCLC 78.5% | SN12C renal 76.1% | UO-31 renal 26.7% | TK-10 renal 79.2% | ACHN renal 68% | CAKI-1 renal 92.4% | A498 renal 92.6% | CCRF-CEM leukemia 81.3% | MOLT-4 leukemia 40.8%

O=C(Nc1ccc(F)c(Cl)c1)c1n[nH]c(=O)c2ccccc12
inactive: HCT-15 colon 89.6% | HT29 colon 112% | SNB-75 CNS 94.2% | SNB-19 CNS 104% | U251 CNS 90.3% | PC-3 prostate 112% | SK-MEL-5 melanoma 90.9% | UACC-62 melanoma 81.4% | LOX IMVI melanoma 87.4% | SK-MEL-28 melanoma 115% | SK-MEL-2 melanoma 74.8% | EKVX NSCLC 123% | SN12C renal 98.1% | UO-31 renal 106% | TK-10 renal 157% | ACHN renal 89.1% | CAKI-1 renal 89.5% | A498 renal 103% | CCRF-CEM leukemia 105% | MOLT-4 leukemia 97.2%

CN(C)C1CCC(NC2=CC(=O)C=CC2=O)CC1 (stereo not given)
inactive: HCT-15 colon 114% | HT29 colon 116% | SNB-75 CNS 86.1% | SNB-19 CNS 115% | U251 CNS 111% | PC-3 prostate 104% | SK-MEL-5 melanoma 106% | UACC-62 melanoma 110% | LOX IMVI melanoma 97.9% | SK-MEL-28 melanoma 113% | SK-MEL-2 melanoma 107% | EKVX NSCLC 111% | SN12C renal 115% | UO-31 renal 92.3% | TK-10 renal 113% | ACHN renal 99.2% | CAKI-1 renal 100% | A498 renal 122% | CCRF-CEM leukemia 107% | MOLT-4 leukemia 102%

COc1cc(C(=O)CCCl)ccc1O
inactive: HCT-15 colon 95.2% | HT29 colon 112% | SNB-75 CNS 85.8% | SNB-19 CNS 101% | U251 CNS 103% | PC-3 prostate 95% | SK-MEL-5 melanoma 103% | UACC-62 melanoma 97.4% | LOX IMVI melanoma 90.5% | SK-MEL-28 melanoma 107% | SK-MEL-2 melanoma 114% | EKVX NSCLC 93.7% | SN12C renal 95.6% | UO-31 renal 90.9% | TK-10 renal 109% | ACHN renal 96.9% | CAKI-1 renal 90.2% | A498 renal 106% | CCRF-CEM leukemia 106% | MOLT-4 leukemia 99.5%

CCN(CC)CCCNc1nc(C)cc(Nc2ccc3nc(C)cc(N)c3c2)n1
inactive: HCT-15 colon 105% | HT29 colon 92.5% | SNB-75 CNS 90.9% | SNB-19 CNS 108% | U251 CNS 100% | PC-3 prostate 76% | SK-MEL-5 melanoma 112% | UACC-62 melanoma 117% | LOX IMVI melanoma 95.6% | SK-MEL-28 melanoma 111% | SK-MEL-2 melanoma 36.1% | EKVX NSCLC 96.2% | SN12C renal 94.7% | UO-31 renal 89.7% | TK-10 renal 88% | ACHN renal 101% | CAKI-1 renal 95.6% | A498 renal 125% | CCRF-CEM leukemia 99.4% | MOLT-4 leukemia 112%

CCSc1nnc(NC(=O)Cc2ccc(Cl)cc2)s1
inactive: HCT-15 colon 98.3% | HT29 colon 114% | SNB-75 CNS 106% | SNB-19 CNS 97.4% | U251 CNS 98.7% | PC-3 prostate 101% | SK-MEL-5 melanoma 107% | UACC-62 melanoma 97% | LOX IMVI melanoma 97.1% | SK-MEL-28 melanoma 113% | SK-MEL-2 melanoma 73.4% | EKVX NSCLC 103% | SN12C renal 105% | UO-31 renal 40% | TK-10 renal 113% | ACHN renal 103% | CAKI-1 renal 102% | A498 renal 100% | CCRF-CEM leukemia 87.9% | MOLT-4 leukemia 103%

Nc1nc(N)c2nc(CNc3ccc(C(=O)CC(CCC(=O)O)C(=O)O)cc3)cnc2n1 (stereo not given)
inactive: HCT-15 colon 33.3% | HT29 colon 36.7% | SNB-75 CNS 71.7% | SNB-19 CNS 42.9% | U251 CNS 36.2% | PC-3 prostate 33.6% | SK-MEL-5 melanoma 22.8% | UACC-62 melanoma 26.6% | LOX IMVI melanoma 20.5% | SK-MEL-28 melanoma 68.7% | EKVX NSCLC 42.8% | SN12C renal 30.9% | TK-10 renal 74.7% | ACHN renal 27.2% | A498 renal 51.4% | CCRF-CEM leukemia 17.8% | MOLT-4 leukemia 33%
active: SK-MEL-2 melanoma -6.72% | UO-31 renal 8.63% | CAKI-1 renal -3.87%

COc1cc(C2C3=C(COC3=O)Nc3c2ccc2c3CCCC2)cc2c1OCO2 (stereo not given)
active: HT29 colon -3.84% | SK-MEL-5 melanoma -18.8% | A498 renal 8.51%
inactive: HCT-15 colon 11.2% | SNB-75 CNS 34.3% | SNB-19 CNS 36.1% | U251 CNS 23.1% | PC-3 prostate 31.7% | UACC-62 melanoma 36.4% | LOX IMVI melanoma 27.7% | SK-MEL-28 melanoma 70.1% | SK-MEL-2 melanoma 18.6% | EKVX NSCLC 47.9% | SN12C renal 28% | UO-31 renal 47.7% | TK-10 renal 65.9% | ACHN renal 29.2% | CAKI-1 renal 33.2% | CCRF-CEM leukemia 14.6% | MOLT-4 leukemia 18.3%

COc1ncc(-c2ccc3ncnc(Nc4cccc(Cl)c4)c3c2)cc1NS(=O)(=O)CCN1CCOCC1
active: HCT-15 colon 6.62% | SNB-75 CNS -19.2% | SK-MEL-5 melanoma -19.6% | UACC-62 melanoma -21.4% | LOX IMVI melanoma 1.29% | SK-MEL-28 melanoma -4.89% | SK-MEL-2 melanoma -1.15% | EKVX NSCLC -20.7% | UO-31 renal -8.52% | TK-10 renal -19.6% | ACHN renal 7.46% | CAKI-1 renal 1.1% | A498 renal -35.9% | MOLT-4 leukemia 2.58%
inactive: HT29 colon 10.1% | SNB-19 CNS 21.2% | U251 CNS 28.3% | PC-3 prostate 12.4% | SN12C renal 10.1% | CCRF-CEM leukemia 22.5%

CCN(CC)CCSc1c2ccc(Cl)cc2nc2ccc(OC)cc12
inactive: HCT-15 colon 47.4% | HT29 colon 34.8% | SNB-75 CNS 110% | SNB-19 CNS 92% | U251 CNS 93% | PC-3 prostate 91.4% | SK-MEL-5 melanoma 103% | UACC-62 melanoma 93.2% | LOX IMVI melanoma 36.7% | SK-MEL-28 melanoma 113% | SK-MEL-2 melanoma 100% | EKVX NSCLC 97.1% | SN12C renal 90.1% | UO-31 renal 88.5% | TK-10 renal 84.1% | ACHN renal 87.6% | CAKI-1 renal 91.3% | A498 renal 100% | CCRF-CEM leukemia 12.7% | MOLT-4 leukemia 48.1%

NC(C(=O)O)C(O)c1ccc(OCc2ccccc2)c(OCc2ccccc2)c1 (stereo not given)
inactive: HCT-15 colon 97.6% | HT29 colon 97.3% | SNB-75 CNS 77.6% | SNB-19 CNS 97.1% | U251 CNS 91% | PC-3 prostate 89.1% | SK-MEL-5 melanoma 103% | UACC-62 melanoma 97.8% | LOX IMVI melanoma 99.1% | SK-MEL-28 melanoma 110% | SK-MEL-2 melanoma 104% | EKVX NSCLC 104% | SN12C renal 107% | UO-31 renal 92.1% | TK-10 renal 104% | ACHN renal 101% | CAKI-1 renal 93.3% | A498 renal 85.3% | CCRF-CEM leukemia 94.6% | MOLT-4 leukemia 98.9%

CC/C=C\C[C@H](O)C/C=C1/C(=O)C(Cl)=C[C@@H]1C/C=C\CCCC(=O)OC
active: HCT-15 colon -61.5% | HT29 colon -76.7% | SNB-19 CNS -10.9% | U251 CNS -75.7% | PC-3 prostate -33.9% | SK-MEL-5 melanoma -77.7% | UACC-62 melanoma -57% | LOX IMVI melanoma -89.9% | SK-MEL-28 melanoma -2.03% | SK-MEL-2 melanoma -21% | EKVX NSCLC -63.2% | SN12C renal -51.7% | UO-31 renal -94.5% | TK-10 renal -34.2% | ACHN renal -43.6% | A498 renal 1.86% | CCRF-CEM leukemia -3.78% | MOLT-4 leukemia -6.11%
inactive: SNB-75 CNS 50% | CAKI-1 renal 13.2%

CC/C=C\C/C=C\C[C@H]1C/C=C2/C(=O)C=C[C@H]2C/C=C\CCC(=O)O1
active: HCT-15 colon -14.6% | HT29 colon -16.5% | U251 CNS 2.71% | PC-3 prostate -18.9% | SK-MEL-5 melanoma -58.4% | UACC-62 melanoma -43.6% | LOX IMVI melanoma -68.4% | SK-MEL-28 melanoma -1.61% | SK-MEL-2 melanoma 7.15% | SN12C renal -10.2% | UO-31 renal -51.7% | TK-10 renal 2.67% | ACHN renal -63.5% | CCRF-CEM leukemia 3.86% | MOLT-4 leukemia -3.06%
inactive: SNB-75 CNS 62% | SNB-19 CNS 40.6% | EKVX NSCLC 18.3% | CAKI-1 renal 34.1% | A498 renal 77.7%

CCCCC[C@@H]1Cc2cc(O)c(C(=O)O)c3c2[C@H](C[C@@]2(CCCO2)O3)O1
inactive: HCT-15 colon 112% | HT29 colon 113% | SNB-75 CNS 98.1% | SNB-19 CNS 107% | U251 CNS 105% | PC-3 prostate 101% | SK-MEL-5 melanoma 111% | UACC-62 melanoma 110% | LOX IMVI melanoma 93.6% | SK-MEL-28 melanoma 109% | SK-MEL-2 melanoma 67.4% | EKVX NSCLC 108% | SN12C renal 104% | UO-31 renal 44.7% | TK-10 renal 129% | ACHN renal 108% | CAKI-1 renal 102% | A498 renal 133% | CCRF-CEM leukemia 94.5% | MOLT-4 leukemia 62.6%

C/C(=C\c1csc(C)n1)[C@@H]1C[C@@H]2O[C@]2(C)CCC[C@H](C)[C@H](O)[C@@H](C)C(=O)C(C)(C)[C@@H](O)CC(=O)N1
active: HCT-15 colon -93.4% | HT29 colon -10.4% | SNB-75 CNS -19.4% | SNB-19 CNS -41.4% | U251 CNS -100% | PC-3 prostate -63.9% | SK-MEL-5 melanoma -89.9% | UACC-62 melanoma -93.7% | LOX IMVI melanoma -100% | SK-MEL-28 melanoma -43.3% | SK-MEL-2 melanoma -46.7% | EKVX NSCLC -25.6% | SN12C renal -81.1% | UO-31 renal -85.7% | TK-10 renal -68% | ACHN renal -100% | CAKI-1 renal -88.4% | A498 renal -28.7% | CCRF-CEM leukemia -80.7% | MOLT-4 leukemia -27.5%

Cc1cc(C(=O)CSc2nc3ccccc3c(=O)[nH]2)c(C)n1C
inactive: HCT-15 colon 104% | HT29 colon 96.6% | SNB-75 CNS 118% | SNB-19 CNS 95.5% | U251 CNS 96.2% | PC-3 prostate 83.9% | SK-MEL-5 melanoma 98.4% | UACC-62 melanoma 90.5% | LOX IMVI melanoma 94.7% | SK-MEL-28 melanoma 121% | SK-MEL-2 melanoma 87.9% | EKVX NSCLC 94.9% | SN12C renal 95.4% | UO-31 renal 38.9% | TK-10 renal 93.1% | ACHN renal 107% | CAKI-1 renal 95.9% | A498 renal 74.6% | CCRF-CEM leukemia 87.2% | MOLT-4 leukemia 118%
